Compound activity from PubChem BioAssay.
MCF10A rereplic: induces DNA re-replication in MCF 10a normal breast cells; MCF 10A DNA re-replication, Hoechst nuclear intensity, 48 h; Potency, µM (series often up to 46.1 µM), inactives show at the top dose activity, positive = re-replication, most hits filed as activators; hit rate 2.9% among 350,000; note: potency is the fitted concentration of half-maximal effect; % of control where 0% means no effect; nearly all actives have a fitted effect of over 50% in size
SW480 rerep: induces DNA re-replication in SW480 colon adenocarcinoma cells; Potency, µM (series often up to 46.1 µM), for inactives: top-dose re-replication activation, usual class: activators; hit rate 1.8% among 340,000; SW480 DNA re-replication, Hoechst DNA content imaging, 48 h; note: potency is the fitted concentration of half-maximal effect; % of control where 0% means no effect; nearly all actives have a fitted effect of over 55% in size
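DNA re-replication was detected as more nuclei of elevated Hoechst intensity after 48 hr exposure to compound (23 nL pinned per well of 250 cells).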
IL-1B inflam inh: blocks inflammasome-driven IL-1 beta release; AID 743279; hit rate 4.7% among 360,000; THP-1 LPS/ATP IL-1B secretion, AlphaLISA, 16 h; stronger effect = lower value; activity change, % at 57.5 µM; in the data active = activity change below about -50%; inconclusive = mostly about -30% to -49%; note: % is set by controls: 0 for no effect and ±100 for the full control effect
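Secreted IL-1B measured by AlphaLISA bead assay after 16 h compound exposure of THP-1 cells; compounds (final up to 57.5 uM) added 1 h before LPS (250 ng/mL) and ATP (1.25 mM) stimulation; lower signal means less secretion.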
ATXN2 expr inh: inhibitors of ATXN2 expression; Potency, µM (doses to about 57 µM), inactives show at the top dose activity change, negative = inhibition, most hits filed as inhibitors; hit rate 0.72% among 360,000; AID 1745845; HEK-293 ATXN2-luciferase reporter, luminescence, 24 h; note: potency is the fitted concentration of half-maximal effect; % is set by controls: 0 for no effect and ±100 for the full control effect; nearly all actives have a fitted effect of over 55% in size
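qHTS (up to 57 uM final) was run with 24 h compound exposure of reporter cells at 37 °C. Each well was multiplexed: SteadyGlo luminescence measured ATXN2-luciferase expression after a fluorogenic Gly-Phe-AFC viability readout (25 uM final).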
ATXN viability: reduces viability in counter-screen for ATXN expression inhibitors | Potency, µM (series often up to 56.7 µM), hits mostly cytotoxic | hit rate 0.49% among 400,000 | S2 cells (HEK-293 line with an ATXN2-luciferase reporter) viability, CellTiter-Fluor protease fluorescence, 24 h | AID 651635; note: potency is the fitted concentration of half-maximal effect; nearly all actives have a fitted effect of over 40% in size
PINK1 expr mod: modulators of PINK1 expression. PINK1 immunofluorescence, high-content cytometry, 24 h. hit rate 0.2% among 410,000. AID 624263. Potency, µM (series often up to 76.6 µM), inactives show at the highest dose activation (PINK1 increase), actives largely listed as activators; active = well fitted activation curve with a large enough effect; inconclusive = small, poorly fitted or top-dose-only effect; cell line not stated here; note: potency is the fitted concentration of half-maximal effect; % of control where 0% means no effect; nearly all actives have a fitted effect of over 65% in size
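Measures PINK1 amount and localization on or inside mitochondria by immunofluorescence. Stable cells get compounds at 5 concentrations for 24 hours before fixation and staining; CCCP controls included.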
Active calls of the source: *; ! = repeats disagree; [ ] = another dose, or the depositor's remark. The list is not random: actives were taken first. Their share in the collection is about 7.1%. Unless noted, calls come from the whole dose curve; as a rule, active = well fitted curve in the direction sought with a large enough effect; inconclusive = small, poorly fitted or top-dose-only effect, or another doubt; inactive = no such curve, though single readings can be large; an effect the other way counts as inactive or inconclusive.

`C=CCc1ccc(OCCCNCc2ccccc2)c(OC)c1` gave MCF10A rereplic -2%, SW480 rerep 8%, IL-1B inflam inh inconclusive, ATXN viability inconclusive and PINK1 expr mod 7%.
O=C(Oc1c(CN2CCOCC2)cc(Cl)c2cccnc12)c1ccc(F)cc1 was read as MCF10A rereplic 3.3µM*, SW480 rerep inconclusive, IL-1B inflam inh 36, ATXN2 expr inh inconclusive, ATXN viability inconclusive and PINK1 expr mod -3%.
Screening CC(=O)N(CC(O)CO)c1c(I)c(C(=O)NCCO)c(I)c(C(=O)NCC(O)CO)c1I (centres undefined) returned ATXN2 expr inh -1% and ATXN viability inactive.
Screening CCOc1cc2[nH]c(=S)n(Cc3ccc(C(=O)NCCN(CC)CC)cc3)c(=O)c2cc1OCC returned MCF10A rereplic inconclusive, SW480 rerep inconclusive, IL-1B inflam inh -99*, ATXN2 expr inh -35%, ATXN viability inconclusive and PINK1 expr mod -4%.
Screening COc1ccc(Br)cc1CN1CCC(N2CCCC2)CC1 returned MCF10A rereplic 23µM*, SW480 rerep inconclusive, IL-1B inflam inh -67*, ATXN2 expr inh -13%, ATXN viability inactive and PINK1 expr mod 3%.
Cc1nn(C(C)(C)C)c(OC(=O)c2c(F)cccc2F)c1Sc1ccccc1 was read as ATXN2 expr inh 0%, ATXN viability inactive and PINK1 expr mod 2%.
Screening OCCCNc1nc(-c2ccccc2)c2cc(Br)ccc2n1 returned MCF10A rereplic 4.6µM*, SW480 rerep inconclusive, IL-1B inflam inh -76*, ATXN2 expr inh -6%, ATXN viability inactive and PINK1 expr mod -2%.
COc1ccc(/C=N/Nc2cc(C)nc3ccc(Br)cc23)cc1 was read as MCF10A rereplic 12µM*, SW480 rerep 16µM*, IL-1B inflam inh -101*, ATXN2 expr inh inconclusive, ATXN viability inconclusive and PINK1 expr mod -2%.
Cc1cc(C)c(NC(=O)C(C)n2nc(-c3ccc(C)c(C)c3)ccc2=O)c(C)c1 (centres undefined) was read as ATXN2 expr inh 2%, ATXN viability inconclusive and PINK1 expr mod 1%.
Cc1ccc(S(=O)(=O)NCc2ccc(C(=O)N3CCN(Cc4ccccc4)CC3)cc2)cc1 was read as MCF10A rereplic 14%, SW480 rerep -3%, IL-1B inflam inh -79*, ATXN2 expr inh -25%, ATXN viability inactive and PINK1 expr mod -2%[38.3 µM].
`Cc1ccccc1NC(=O)CSc1cn(CC(=O)N2CCCCCC2)c2ccccc12` gave PINK1 expr mod 3%.
For COc1ccc(/C=C/C(=O)N2CCc3c(cnc(C)c3CNC(=O)c3ccsc3)C2)cc1OC the results were ATXN viability inactive and PINK1 expr mod -1%.
For COc1ccc(/C(C)=N/Nc2ncc(Cl)cc2Cl)c(O)c1 the results were MCF10A rereplic 16µM*, SW480 rerep inconclusive, IL-1B inflam inh -18, ATXN2 expr inh -10%, ATXN viability inactive and PINK1 expr mod 8%.
`COCCOC(=O)C1=C(C)NC(C)=C(C(=O)OC/C=C/c2ccccc2)C1c1cccc([N+](=O)[O-])c1` (centres undefined) gave MCF10A rereplic -2%, SW480 rerep 30µM*, ATXN2 expr inh inconclusive and ATXN viability inactive.
`CCCN(S(=O)(=O)c1ccccc1F)S(=O)(=O)c1ccccc1Br` gave MCF10A rereplic 21µM*, SW480 rerep inconclusive, IL-1B inflam inh 1, ATXN2 expr inh 4%, ATXN viability inactive and PINK1 expr mod 7%.
Screening COc1ccccc1NC(=O)c1c(C)cc(C)nc1SCC(=O)Nc1ccc(C)cc1 returned ATXN2 expr inh -28%, ATXN viability inconclusive and PINK1 expr mod -1%.
For COc1cc(NC(=O)c2ccc(C)cc2C)ccc1NC(=O)c1cc2ccccc2o1 the results were MCF10A rereplic 9.2µM*, SW480 rerep inconclusive, IL-1B inflam inh -7, ATXN2 expr inh 23%, ATXN viability inactive and PINK1 expr mod 0%.
`CN(Cc1nnc(-c2ccc(F)cc2)o1)c1ccccc1` gave MCF10A rereplic -6%, SW480 rerep inconclusive, IL-1B inflam inh 6, ATXN2 expr inh 38%, ATXN viability inactive and PINK1 expr mod -1%.
`CC(C)(C)NC(=O)C[C@H]1C[C@H](C(=O)N2CCOCC2)[C@@]2(CCC3CCCC3)c3[nH]c4ccc(Cl)cc4c3CCN2C1=O` gave MCF10A rereplic inconclusive, SW480 rerep 0%, IL-1B inflam inh -60*, ATXN2 expr inh inconclusive, ATXN viability inconclusive and PINK1 expr mod inconclusive.
Screening COc1ccc2c(c1)c(C1=C(c3c[nH]c4ccccc34)C(=O)NC1=O)cn2CCCN(C)C returned ATXN2 expr inh 22µM*.
For CCOC(=O)C1CCCN(C(=O)Cn2ncc3c(C)n(Cc4ccccc4Cl)c(C)c3c2=O)C1 (centres undefined) the results were PINK1 expr mod -1%.
For CCOC(=O)C1=C(NC(=S)NC(=O)c2ccccc2)c2ccccc2CC1C(C)C (centres undefined) the results were MCF10A rereplic inconclusive, SW480 rerep inconclusive, IL-1B inflam inh -19, ATXN2 expr inh -24%, ATXN viability inactive and PINK1 expr mod -2%.
O=C(C[n+]1cc(Br)cc2ccccc21)c1ccc(Br)cc1 was read as MCF10A rereplic inconclusive, SW480 rerep -1%, IL-1B inflam inh -66*, ATXN2 expr inh -9%, ATXN viability inactive and PINK1 expr mod inconclusive.
For O=C(NCc1ccccc1)c1cnc(N2CCCCC2)c2ccccc12 the results were PINK1 expr mod 1%.
For C=CCC(=O)N1CCCC(CNC(=O)c2ccc(-c3ccccc3)cc2)C1 (centres undefined) the results were MCF10A rereplic inconclusive, SW480 rerep 12%, IL-1B inflam inh -64*, ATXN2 expr inh 13%, ATXN viability inactive and PINK1 expr mod -1%.
`Cc1ccc(C(=O)/C=C/c2ccc(Br)cc2)o1` gave MCF10A rereplic 7.3µM*, SW480 rerep 18µM*, IL-1B inflam inh -57*, ATXN2 expr inh -21%, ATXN viability inactive and PINK1 expr mod -5%.
CC(C)CC(=O)NCC(c1ccc2c(c1)OCO2)N1CCN(c2ccccc2F)CC1 (centres undefined) was read as ATXN2 expr inh -11%, ATXN viability inactive and PINK1 expr mod -1%.
Cc1ccc(CNC(=O)C2CCCN2S(=O)(=O)c2ccc(F)cc2)cc1 (centres undefined) was read as MCF10A rereplic 1%, SW480 rerep -9%, IL-1B inflam inh 5, ATXN2 expr inh -10%, ATXN viability inactive and PINK1 expr mod 1%.
